From patent US20050164186, “Alteration of restriction endonuclease specificity by genetic selection” (published 2005) come the findings set out here.

The target of this experiment is T1, BstYI NN1 (K133N/S172N) (Bacillus stearothermophilus, K133N,S172N).
T1 chain: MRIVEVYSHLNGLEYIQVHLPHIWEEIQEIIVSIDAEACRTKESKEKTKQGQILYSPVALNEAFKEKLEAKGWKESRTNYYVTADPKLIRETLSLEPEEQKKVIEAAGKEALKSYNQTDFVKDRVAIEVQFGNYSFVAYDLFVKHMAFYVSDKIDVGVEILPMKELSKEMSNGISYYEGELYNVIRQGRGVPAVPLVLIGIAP
The experiment is described as follows: cleavage_in_vitro; 60 C. To be noted: label: radiolabel; dsDNA, one strand shown.

Sequence AGATCC showed a cleavage activity of 7 fold lower than AGATCT.
